Test results reported in PubChem BioAssay AID504329 (Southern Research Specialized Biocontainment Screening …, 2011).
The whole screen tested about 340,000 compounds, of which about 1,000 (0.29%) were called active. Rule as the data show it: inconclusive = inhibition above about 27% without an active follow-up result; inactive = below that. These entries were drawn from the full list. Entries with a potency or affinity are not part of this list.

Test: NS1A inhibition, H1N1 influenza, cell based functional assay (AID 504329)
Settings: percent inhibition, at 12.5 µM, active compounds read high

SMILES	inhibition
Cc1cccc(C)c1NC(=O)CN(C)C(=O)C(c1ccccc1)c1ccccc1	-4.5% (inactive)
COc1ccc(COC(=O)CCS(=O)(=O)c2ccc(C)cc2)cc1F	-5.19% (inactive)
CN(C)CCNc1ccc(CO)c2oc3ccc(O)cc3c(=O)c12	2.86% (inactive)
CCN(CC)CCCNc1ccc2ncn3c4ccc(O)cc4c(=O)c1c23	18.1% (inactive)
CCN(CC)CCNc1ccc(CO)c2sc3ccccc3c(=O)c12	-1.15% (inactive)
CN(C)CCNc1ccc(CO)c2sc3ccc(O)cc3c(=O)c12	21.9% (inactive)
CCOC(=O)N1CCN(C(=O)CN(C)S(=O)(=O)c2ccc3c(c2)c(=O)n(C)c(=O)n3C)CC1	1.25% (inactive)
CCn1nc(C)c(/C=N\NC(=O)c2cccc(OC)c2)c1C	-6.26% (inactive)
O=C(Nc1cccnc1)C1CCN(S(=O)(=O)c2cccc3nonc23)CC1	7.53% (inactive)
CCOc1cc(/C=C2\SC(=S)N(Nc3ccccc3)C2=O)ccc1O	-19.7% (inactive)
COc1cc(/C=C2\SC(=S)N(Nc3ccccc3)C2=O)ccc1O	16.4% (inactive)
N#CC1=C2SCCN2C(=O)C(C#N)C12CCCCC2 (stereo not drawn)	-0.17% (inactive)
Cc1cc(C)c2oc(=O)cc(CN3CCN(Cc4ccccc4)CC3)c2c1	0.54% (inactive)
COc1cccc(-n2c(SCC(=O)NCc3cccs3)nc3ccccc3c2=O)c1	0.54% (inactive)
O=C(c1ccc(F)cc1)N1CCC(C(=O)N2CCN(S(=O)(=O)c3cccc(Cl)c3)CC2)CC1	-5.53% (inactive)
CCOCCc1nnc(NC(=O)CN2C(=O)c3ccccc3C2=O)s1	-7.03% (inactive)
CN(C)c1ncc(C2=C(Cl)C(=O)C(N3CCCC3)=C(Cl)C2=O)s1	8.59% (inactive)
CN1CCN(C2=C(Cl)C(=O)C(c3cnc(N4CCCCC4)s3)=C(Cl)C2=O)CC1	18.9% (inactive)
CN1CC(C(=O)c2ccc(Cl)cc2)C(c2ccccc2)C1 (stereo not drawn)	-3.51% (inactive)
COc1ccc(C(=O)C2CN(C)CC2c2ccc(Cl)cc2)cc1 (stereo not drawn)	-2.24% (inactive)

SMILES	inhibition
O=[N+]([O-])c1ccc2nc(N3CCCC3)sc2c1	-13.2% (inactive)
COc1cc(Cl)c(C)cc1N1C(=O)CN(Cc2ccccc2)C1=S	-3.41% (inactive)
O=C(COc1cc(F)ccc1[N+](=O)[O-])Nc1ccc(N2CCOCC2)cc1	6.79% (inactive)
Cc1ccc(S(=O)(=O)N2CC(O)C[C@H]2C(=O)OCC(=O)Nc2ccc(N3CCOCC3)cc2)cc1C (stereo partly drawn)	-8.01% (inactive)
Cc1ccc(S(=O)(=O)N2CC(O)C[C@H]2C(=O)OCC(=O)N2CCN(c3ccc(F)cc3)CC2)cc1C (stereo partly drawn)	-4.2% (inactive)
COc1ccc(NC(=O)CNCCC2=CCCCC2)cc1	-5.53% (inactive)
CN1CCN(c2ccc(NC(=O)COc3ccccc3[N+](=O)[O-])cc2)CC1	0.13% (inactive)
O=C(CNCCC1=CCCCC1)Nc1ccccc1N1CCCCCC1	-4.99% (inactive)
CC(=O)Nc1ccc(NC(=O)COC(=O)C2CCCCC2)cc1	-9.9% (inactive)
NS(=O)(=O)c1ccc(NC(=O)COC(=O)C2CCCCC2)cc1	-11.2% (inactive)
COCc1cc(=O)[nH]c(SCC(=O)N2CCOCC2)n1	-7.79% (inactive)
CC(=O)NC(CC(=O)OCC(=O)N1CCN(S(=O)(=O)c2ccc(Cl)cc2)CC1)c1ccccc1 (stereo not drawn)	-16.1% (inactive)
COCCN(C(=O)CSc1nnc(-c2ccncc2)n1C)c1c(N)n(CC(C)C)c(=O)[nH]c1=O	-15.9% (inactive)
CCSc1oc(-c2ccco2)nc1S(=O)(=O)c1ccc(F)cc1	5.79% (inactive)
c1ccc(COc2ccccc2CNC2CCCC2)cc1	0.14% (inactive)
O=C(/C=C/c1ccc(Cl)cc1)NCCCN1CCOCC1	-7.22% (inactive)
CCC(Sc1nc2cc(OC)c(OC)cc2c(=O)n1CCc1ccc(OC)c(OC)c1)C(=O)NCCOC (stereo not drawn)	7.7% (inactive)
COc1ccc(Cn2c(CCC(=O)NCc3ccco3)nc3cccnc32)cc1	0.67% (inactive)
CCc1nnc(NC(=O)c2cc(-c3ccncc3)nc3ccccc23)s1	-12.1% (inactive)
Cc1ccc(N(C(=O)c2csnn2)C(C(=O)NC(C)(C)C)c2cccnc2)cc1 (stereo not drawn)	-8.33% (inactive)

SMILES	inhibition
CC1CN(c2ccc([N+](=O)[O-])c(NCCOc3ccccc3)c2)CCN1 (stereo not drawn)	4.39% (inactive)
CC1CN(c2ccc([N+](=O)[O-])c(NCCOc3ccc(Cl)cc3)c2)CC(C)N1 (stereo not drawn)	20.5% (inactive)
COCCN1C(=O)N[C@@H](CCc2ccccc2)[C@@H](C(=O)OC)[C@H]1C	-8.6% (inactive)
COc1ccccc1NC(=O)CSc1nnc(CNC(=O)c2cccs2)o1	-6.38% (inactive)
O=C(Cn1cnc(S(=O)(=O)N2CCCCC2)c1)Nc1ccc(OC(F)(F)F)cc1	2.65% (inactive)
O=S(=O)(Nc1ccc2c(c1)OCCO2)c1c(F)cccc1F	-2% (inactive)
CNc1nc(Cl)nc(Nc2ccccc2)n1	6.99% (inactive)
NNc1nc(Nc2ccccc2)nc(Nc2ccccc2)n1	-2.5% (inactive)
O=C(CCS(=O)CCC(=O)NCc1ccccc1)NCc1ccccc1	-7.22% (inactive)
CCN1C(=O)/C(=C/C=C2\C=CN(CC)c3ccccc32)SC1=S	21% (inactive)
CCN1C(=O)/C(=C/C=C2/Sc3ccccc3N2CCO)SC1=S	8.17% (inactive)
CC(=O)c1ccc(N2CCN(C(=O)Cc3n[nH]c(=O)c4ccccc34)CC2)cc1	2.74% (inactive)
COc1cccc(CN(C)C(=O)c2cccc(OCc3ccccc3)c2)c1	5.5% (inactive)
Cc1cc(OC(C)C(=O)NCCN2CCOCC2)c2c(C)c(C)c(=O)oc2c1 (stereo not drawn)	2.99% (inactive)
COC(=O)/C(N=Nc1c(C)n(C)n(-c2ccccc2)c1=O)=C(\C)O	8.11% (inactive)
Cc1c(N=N/C(C(=O)Nc2ccccc2)=C(/O)c2ccccc2)c(=O)n(-c2ccccc2)n1C	12.5% (inactive)
CCOC(=O)/C(N=Nc1c(C)n(C)n(-c2ccccc2)c1=O)=C(/O)c1ccccc1	3.43% (inactive)
CC(=O)/C(N=Nc1c(C)n(C)n(-c2ccccc2)c1=O)=C(\C)O	1.66% (inactive)
